From PubChem
H9c2 protect: modulators protecting cardiomyocytes from myocardial damage; protection from H2O2 cell death, % at 20 µM; AID 588492; H9c2 cardiomyocytes, H2O2 injury protection, ATPLite, 2 h; actives 0.63% (n = 360,000);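 active = compounds giving at least 50% protection of heart cells from peroxide-induced death in the single-dose screen, raw or plate-pattern-corrected value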;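 note: 0% = DMSO wells with peroxide and 100% = DMSO wells without peroxide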
DAGLB inhibitor: diacylglycerol lipase beta (human) inhibition | HEK293T DAGLB membrane lysate, EnzChek fluorogenic substrate | inhibition, % at 5.17 µM | actives 0.059% (n = 340,000); in the data active = inhibition above about 34%;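 note: 0% = enzyme with vehicle and 100% = wells lacking enzyme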
Rtt109 HAT inh: blocks Candida albicans Rtt109/Vps75 acetyltransferase activity | purified Rtt109/Vps75, ThioGlo CoA-SH fluorescence, 4 h | inhibition, % at 34.9 µM | actives 0.16% (n = 330,000) | AID 540336;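 active = inhibition of at least 50% in every replicate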
sPLA2-III inh: Blocks human group III sPLA2 activity; Q9NZ20; QFRET BODIPY PC-A2 liposome hydrolysis, fluorescence; inhibition, % at 12.2 µM; actives 0.56% (n = 370,000); AID 743126;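 active = inhibition above mean plus 3 SD of compounds lying within the high and low control bounds, cut at about 19% in these data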;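 note: 0% = median of test compound wells and 100% = no enzyme DMSO wells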
ABHD5-PLIN5 inh: ABHD5-PLIN5 protein interaction inhibition. inhibition, % at 4 µM. Q00G26+Q8WTS1. actives 0.78% (n = 360,000). AID 602281. Split G. princeps luciferase complementation, luminescence, 4 h;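 active = inhibition above the mean inhibition across every tested compound plus 3 SD, cut at about 22% in these data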;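 note: 0% = DMSO only wells and the 100% control is not disclosed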
Target sequence (Q00G26 whole entry, looked up): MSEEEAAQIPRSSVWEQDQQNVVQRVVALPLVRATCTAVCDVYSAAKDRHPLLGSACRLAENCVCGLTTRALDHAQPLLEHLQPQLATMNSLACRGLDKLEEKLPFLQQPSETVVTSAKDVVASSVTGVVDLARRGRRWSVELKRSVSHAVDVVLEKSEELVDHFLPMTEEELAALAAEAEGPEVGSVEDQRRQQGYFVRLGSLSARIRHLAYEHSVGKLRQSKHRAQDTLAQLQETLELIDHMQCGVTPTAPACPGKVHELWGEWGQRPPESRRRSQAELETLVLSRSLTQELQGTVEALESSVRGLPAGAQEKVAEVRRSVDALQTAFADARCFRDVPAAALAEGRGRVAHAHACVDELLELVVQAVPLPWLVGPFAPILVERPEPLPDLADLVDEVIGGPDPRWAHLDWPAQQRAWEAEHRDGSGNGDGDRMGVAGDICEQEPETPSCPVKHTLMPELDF
Target sequence (Q8WTS1 whole entry, looked up): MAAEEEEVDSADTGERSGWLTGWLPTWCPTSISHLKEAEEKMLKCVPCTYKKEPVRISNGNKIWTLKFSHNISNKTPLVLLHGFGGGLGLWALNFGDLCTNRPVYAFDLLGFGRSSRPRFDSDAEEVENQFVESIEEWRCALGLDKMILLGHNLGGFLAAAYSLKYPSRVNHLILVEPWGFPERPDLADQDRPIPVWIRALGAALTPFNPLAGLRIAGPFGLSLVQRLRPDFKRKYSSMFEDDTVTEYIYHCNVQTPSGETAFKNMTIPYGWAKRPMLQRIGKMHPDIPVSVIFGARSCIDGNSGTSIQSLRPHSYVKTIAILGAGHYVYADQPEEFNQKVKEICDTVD
Myeloid diff MLP: compounds promoting myeloid differentiation; ER-HoxA9 myeloid progenitors, lysozyme-GFP differentiation, flow cytometry; calls only at 10 µM; actives 1% (n = 360,000);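 active = normalized GFP-positive differentiation at or above the plate's own cutoff, the solvent-only control mean plus 3 SD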;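 note: cells exposed to compound for four days before flow analysis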
Myeloid diff: promotes myeloid progenitor differentiation; shares compounds with Myeloid diff MLP; ER-HoxA9 myeloid progenitors, GFP/Mac1 double-positive flow; calls only; actives 2% (n = 2,300); AID 651706;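 active = share of green or green-and-red cells above 9 and 9% in run 1 or 4 and 3% in run 2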
GFP autofluor: compound fluorescence in myeloid differentiation counter-screen | shares compounds with Myeloid diff MLP | actives 7.4% (n = 2,300) | ER-HoxA9 myeloid progenitors, no estrogen, GFP autofluorescence flow cytometry; vehicle wells 0%, positive control 100% | fluorescence response, % (test concentration not listed);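 active = over 5% cells positive for green fluorescent reporter, or over 2% positive for both it and APC stain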;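 note: range taken on the double positive population between DMSO and positive control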
Numbers without * were called inactive; i = inactive; . = no result shown; + = active, no number. The list is not random: actives were taken first. Their share in the collection is about 2.9%.

SMILES	H9c2 protect	DAGLB inhibitor	Rtt109 HAT inh	sPLA2-III inh	ABHD5-PLIN5 inh	Myeloid diff MLP	Myeloid diff	GFP autofluor
COc1ccc(-c2cc(NC=O)c3ncc(-c4cccc(C(F)(F)F)c4)n3c2)cc1OC	17	.	.	-13	-4	i	.	.
c1ccc(OCCNc2ccn3nc(-c4ccc(OCCN5CCOCC5)cc4)cc3n2)cc1	12	.	.	-27	11	i	.	.
Cn1c(C(=O)N2CCCC2)cc2c(=O)n(C)c3ccccc3c21	9	-5	11	-1	5	i	.	.
COc1ccc(Cn2c(=O)oc3ccc(C)cc32)cc1OC	-15	0	5	5	2	+	i	0
Cc1ccc(/C=N/c2sc(Cc3ccccc3)c(C)c2C(N)=O)o1	3	3	-2	-15	-4	i	i	0
O=C1C=CN2CCCCC2CC1 (stereo unspecified)	-17	-1	4	5	-2	+	i	5
COc1ccc(NC(=O)N2CCCC2C(=O)NCCc2ccccc2)cc1 (stereo unspecified)	-6	2	8	8	-16	i	i	0
CCNC(=S)Nc1ccc2cn[nH]c2c1	-1	-1	5	10	-4	i	.	.
CCOC(=O)c1c(C)[nH]c(C(=O)N/N=C\c2ccccc2Cl)c1C	-2	-8	3	-9	-12	i	i	0
Cc1ccc(NC(=O)CCc2nc3ccccc3[nH]2)cc1C	0	1	2	2	0	i	.	.
C[C@]1(C(=O)NCCCNc2ncc(C(F)(F)F)cc2Cl)C=C[C@@H](Cc2ccccc2)N1C(=O)c1ccccc1	4	-2	1	.	7	i	i	0
CC(c1nc2ccccc2[nH]1)n1c(-c2ccncc2)nc2ccccc21 (stereo unspecified)	.	.	.	-4	1	i	.	.
COc1ccc(-c2nc(CS(=O)CC(=O)NC3CCCC3)c(C)o2)cc1OC (stereo unspecified)	2	-4	-22	8	6	i	.	.
O=C(O)C1=CC2C=C(Cl)C=CC2OC1=O (stereo unspecified)	0	2	7	5	1	i	.	.
Cc1ccc2c(c1)CCCN2C(=O)c1ccc2c(c1)OCO2	-4	-2	3	-2	3	i	i	0
CC(C)NC(=O)c1ccc(-c2ccc(Cl)c(C(F)(F)F)c2)o1	-5	-2	-8	-1	-7	i	.	.
CCCC(c1nnnn1Cc1ccco1)N1CCN(C2CCCC2)CC1 (stereo unspecified)	0	4	0	-7	-2	i	.	.
Cc1ccc(S(=O)(=O)N2CCCc3nc(C)c(C)cc32)cc1	.	.	.	0	.	.	.	.
CC1(C)O[C@H]2CC(=O)OC[C@@]23C1CC(=O)[C@]1(C)C3CC[C@@]2(C)[C@H](c3ccoc3)OC(=O)[C@H]3O[C@]321 (stereo partly specified)	0	-2	6	5	3	+	i	0
NC(=O)CC(NC(=O)Cc1ccc(Cl)cc1)c1ccc(NC2CCCCC2)c([N+](=O)[O-])c1 (stereo unspecified)	1	3	7	6	3	i	i	0
CC(=O)NC/C(C)=N\Nc1ccc([N+](=O)[O-])cc1	1	2	-2	15	-5	+	i	49*
CCNC(=S)Nc1ccc(Cc2ccncc2)cc1	-8	1	10	6	5	i	.	.
CCNC(=O)COC(=O)C1C(C(=O)OCC)=C(C)NC(C)=C1C(=O)OCC	3	2	0	1	1	i	.	.
CC(SCCc1ccccn1)C(=O)O (stereo unspecified)	-2	-2	13	2	3	i	i	0
CC1CCN(CCCNC(=O)c2cc3c(=O)n(C)c4ccccc4c3n2C)CC1	9	-1	1	5	6	i	i	0
SMILES	H9c2 protect	DAGLB inhibitor	Rtt109 HAT inh	sPLA2-III inh	ABHD5-PLIN5 inh	Myeloid diff MLP	Myeloid diff	GFP autofluor
CSc1nc(C)cc(C)c1C#N	5	3	1	-1	4	+	i	0
CCC(C(=O)NC(C)(C)C)N(C(=O)c1ccc(Cl)nc1)C1CCCC1 (stereo unspecified)	-2	-1	-4	4	-3	i	.	.
CCSc1nnc(CNc2ccc(C)cc2)n1C	4	-1	19	15	3	i	.	.
CN=c1scc(-c2ccccc2F)n1/N=C/c1ccc(O)c(O)c1O	-13	7	14	19	-6	i	.	.
O=C(Nc1cc(Br)ccc1O)c1cc(-c2ccco2)on1	-11	-5	-4	10	4	i	i	0
Cc1ccoc1C(=O)N1CCN(C(=O)c2occc2C)CC1	0	1	7	-2	-3	i	.	.
O=C(COC(=O)C1CCCCC1)Nc1cccc(Br)c1	-4	-5	-4	-1	-3	i	.	.
Cc1ccc(-c2cc(C(=O)NN=C3CCCC3)c3ccccc3n2)cc1	-10	-8	-6	-5	-9	i	i	0
CCOC(=O)NC(=O)CSc1nc(-c2ccc(C)c(C)c2)cn1-c1ccccc1	-15	-7	-12	-12	-2	i	.	.
COc1ccc(Nc2nc(N)nc(CN3CCN(c4ccc(F)cc4)CC3)n2)cc1	21	0	14	-2	11	i	i	0
CC(C)(C)c1ccc(C(=O)NC(Cc2ccccc2)C(=O)O)cc1 (stereo unspecified)	4	1	6	2	-2	i	i	0
CCCCc1nn(-c2cc(Cl)ccc2OC)c2c1C(=O)CC(C)(C)C2	-25	-5	-12	1	3	i	i	1
Cc1ccc(Nc2nnc(SCC(=O)NC3CCS(=O)(=O)C3)s2)c(C)c1 (stereo unspecified)	7	0	10	-2	10	i	i	5.9*
O=C(O)CC1(CC(=O)Nc2cc3ccccc3cn2)CCCCC1	-1	.	.	-2	1	i	.	.
COc1ccc(OC)c(-c2csc(NC(=O)Cc3cccs3)n2)c1	-4	1	1	-16	9	+	i	0
CCc1ccc(CNC(=O)c2ccc(OC)c(OC3CCN(C(C)C)CC3)c2)nc1	4	1	-5	6	3	i	.	.
CCOC(=O)c1cnc(SCc2nc(N)nc(Nc3ccc(C)cc3)n2)nc1N	-20	-2	-10	-29	0	i	i	0
